{"source": "PubChem BioAssay", "note": "The source made the active and inactive calls.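 How the source made its calls, unless noted: active means growth inhibition above 50% at the single 2 µM test dose, taken to imply half-maximal potency below 2 µM; inactive means the rest.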"}
{"assay": "antimalarial activity against Dd2 strain (AID 2302);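 further: 0% = DMSO untreated growth and 100% = chloroquine plus artemisinin killed control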", "conditions": "P. falciparum Dd2 in RBCs, LDH growth readout, 72 h; at 2 µM; active compounds read high"}
{"smiles": "Cc1cc(N(C)CCN(C)C)nc(Nc2ccc(Cl)cc2)n1", "growth inhibition": "14% (inactive)"}
{"smiles": "c1ccc(CN2CCC(Nc3ccc(-c4cn[nH]c4-c4ccccn4)nc3)CC2)cc1", "growth inhibition": "23% (inactive)"}
{"smiles": "O=C(Nc1ccc2c(c1)CCN2C1CCN(Cc2ccc(O)cc2)C1)c1ccco1", "note": "(stereo not drawn)", "growth inhibition": "63% (active)"}
{"smiles": "Cc1ccc(NC(=O)c2ccc(CN3CCCN(CC4CCCCC4)CC3)cc2)cc1", "growth inhibition": "42% (inactive)"}
{"smiles": "COc1ccc2ccccc2c1CCCCN1CCN(CC(c2ccc(F)cc2)N2CCC(N3CCCC3)CC2)CC1", "note": "(stereo not drawn)", "growth inhibition": "73% (active)"}
{"smiles": "O=C(NCCN1CCC(NC(=O)c2ccc(-c3ccccn3)s2)CC1)c1ccc(Cl)c(Cl)c1", "growth inhibition": "48% (inactive)"}
{"smiles": "Cc1cc(NN=Cc2ccc(F)cc2)c2ccc(F)cc2n1", "growth inhibition": "30% (inactive)"}
{"smiles": "C=C[C@H]1CN(CCCCCCC)CC[C@H]1CCNc1ccnc2ccc(OC)cc12", "growth inhibition": "81% (active)"}
{"smiles": "CCC(O)c1ccc(Br)cc1NC(=O)c1cccc(Cl)c1", "note": "(stereo not drawn)", "growth inhibition": "52% (active)"}
{"smiles": "FC(F)(F)c1ccc2nc(-c3cccc(-c4ccc(CNCCc5ccncc5)cc4)c3)[nH]c2c1", "growth inhibition": "100% (active)"}
{"smiles": "CC(C)C[C@@H](/C=N/N1CC(=O)NC1=O)NC(=O)[C@H](CC(C)C)NC(=O)c1ccc(OCCN2CCOCC2)cc1", "growth inhibition": "79% (active)"}
{"smiles": "Cc1cccc2[nH]c(-c3cccc(-c4ccc(CNCc5cnn(-c6ccccc6)n5)cc4)c3)nc12", "growth inhibition": "66% (active)"}
{"smiles": "CCNC(=O)N[C@@H]1CN[C@@H](C#Cc2cc3c(Nc4ccc(OCc5cccc(F)c5)c(Cl)c4)ncnc3s2)C1", "growth inhibition": "27% (inactive)"}
{"smiles": "CN1CCN(CCCN(Cc2ccc(-c3ccc(CNC4CCCC4)cc3)cc2)C(=O)CCC2CCCC2)CC1", "growth inhibition": "96% (active)"}
{"smiles": "CCOC(=O)c1c[nH]c2c(sc3cc(OC)ccc32)c1=O", "growth inhibition": "93% (active)"}
{"smiles": "CS(=O)(=O)c1ccc(-c2cncc(Cl)n2)cc1", "growth inhibition": "95% (active)"}
{"smiles": "Cc1cccc2[nH]c(-c3cccc(-c4ccc(NC(=O)C(C)(C)c5ccccn5)cc4)c3)nc12", "growth inhibition": "4% (inactive)"}
{"smiles": "CN1CCc2ccc(NC(=O)Nc3ccc(Cl)c(Cl)c3)cc2C1", "growth inhibition": "22% (inactive)"}
{"smiles": "CCCCCCCCn1c2c(c(=N)c3c1CCC3)CCC2", "growth inhibition": "93% (active)"}
{"smiles": "Cc1cc(N2CCCN(C)CC2)nc(Nc2ccc(Cl)cc2)n1", "growth inhibition": "11% (inactive)"}
{"smiles": "N#CCSc1nnc(-c2ccccc2)c2ccccc12", "growth inhibition": "73% (active)"}
{"smiles": "CC(=O)N1CCC(C(=O)Nc2ccc(-c3cccc(-c4nc5ccc(C(F)(F)F)cc5[nH]4)c3)cc2)CC1", "growth inhibition": "33% (inactive)"}
{"smiles": "Cc1cc(N[C@@H](CC(C)C)C(=O)NCCOc2ccccc2)nc(NCCOc2ccccc2)n1", "growth inhibition": "6% (inactive)"}
{"smiles": "O=C(Nc1cccc(CN2CCCN(Cc3ncc[nH]3)CC2)c1)c1ccc(Cl)c(Cl)c1", "growth inhibition": "16% (inactive)"}
{"smiles": "O=C(NC1CCCCC1)c1csc(C2CCCN(C(=O)c3ccc(O)c(-c4cccc(C(F)(F)F)c4)c3)C2)n1", "note": "(stereo not drawn)", "growth inhibition": "85% (active)"}
{"smiles": "CC(=O)c1ccc(O)c(CC(O)CO)c1", "note": "(stereo not drawn)", "growth inhibition": "-1% (inactive)"}
{"smiles": "O=C(/C=C/c1cc(C(F)(F)F)ccc1F)NCCCCCN1CCC(c2c[nH]c3ccccc23)CC1", "growth inhibition": "4% (inactive)"}
{"smiles": "Cc1nc2c(-n3cc(Cn4ccnc4)c4ccccc43)ncnc2n1-c1ccc(Cl)cc1Cl", "growth inhibition": "29% (inactive)"}
{"smiles": "Cc1cc(NC(=O)c2ccco2)ccc1OC1CCN(Cc2ccc(F)cc2)CC1", "growth inhibition": "93% (active)"}
{"smiles": "Cc1cc(CN2CCCC(OC(c3ccc(F)cc3)c3ccc(F)cc3)C2)ccc1O", "note": "(stereo not drawn)", "growth inhibition": "82% (active)"}
{"smiles": "NC(N)=NN=CC(=O)Nc1cc([N+](=O)[O-])cc([N+](=O)[O-])c1", "growth inhibition": "-2% (inactive)"}
{"smiles": "COc1cc(Nc2nccc(N3CCC(NS(=O)(=O)c4ccc(NC(C)=O)cc4)CC3)n2)cc(OC)c1OC", "growth inhibition": "42% (inactive)"}
{"smiles": "O=C(c1cccs1)N1N=C(c2cccs2)CC1c1cccc([N+](=O)[O-])c1", "note": "(stereo not drawn)", "growth inhibition": "27% (inactive)"}
{"smiles": "Oc1ccc(Cl)c2c1C(c1ccccc1)=NCC2", "growth inhibition": "43% (inactive)"}
{"smiles": "Cc1nc(C)c(CC(=O)Nc2cccc(-c3cccc(-c4nc5ccc(C(F)(F)F)cc5[nH]4)c3)c2)s1", "growth inhibition": "30% (inactive)"}
{"smiles": "CN(C)CCOc1cc(NC(=O)Nc2cccc3c(-c4ccncc4)cccc23)ccc1I", "growth inhibition": "28% (inactive)"}
{"smiles": "Cc1ccc(CN=C(N)NC(=O)c2nc(Cl)c(NCc3ccc(Cl)cc3)nc2N)c(C)c1", "growth inhibition": "100% (active)"}
{"smiles": "O=C(Nc1ccc(OC2CCN(Cc3ccccc3)CC2)c(Cl)c1)c1cccs1", "growth inhibition": "95% (active)"}
{"smiles": "COc1ccc(-c2cncc(-c3ccc(OC)c(OC)c3)n2)cc1OC", "growth inhibition": "90% (active)"}
{"assay": "HepG2 cytotoxicity, primary screen, cytotoxicity control for P. falciparum antimalarial project, cell-based, ATP luminescence (AID 2303;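 active means inhibition above 50%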;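 further: 0% = DMSO wells and 100% = digitonin-killed cells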)", "conditions": "HepG2 viability, 24-48 h, at 10 µM, active compounds read high"}
{"smiles": "Cc1cc(N(C)CCN(C)C)nc(Nc2ccc(Cl)cc2)n1", "inhibition": "-1% (inactive)"}
{"smiles": "c1ccc(CN2CCC(Nc3ccc(-c4cn[nH]c4-c4ccccn4)nc3)CC2)cc1", "inhibition": "1% (inactive)"}
{"smiles": "O=C(Nc1ccc2c(c1)CCN2C1CCN(Cc2ccc(O)cc2)C1)c1ccco1", "note": "(stereo not drawn)", "inhibition": "0% (inactive)"}
{"smiles": "Cc1ccc(NC(=O)c2ccc(CN3CCCN(CC4CCCCC4)CC3)cc2)cc1", "inhibition": "41% (inactive)"}
{"smiles": "COc1ccc2ccccc2c1CCCCN1CCN(CC(c2ccc(F)cc2)N2CCC(N3CCCC3)CC2)CC1", "note": "(stereo not drawn)", "inhibition": "74% (active)"}
{"smiles": "O=C(NCCN1CCC(NC(=O)c2ccc(-c3ccccn3)s2)CC1)c1ccc(Cl)c(Cl)c1", "inhibition": "24% (inactive)"}
{"smiles": "Cc1cc(NN=Cc2ccc(F)cc2)c2ccc(F)cc2n1", "inhibition": "-7% (inactive)"}
{"smiles": "C=C[C@H]1CN(CCCCCCC)CC[C@H]1CCNc1ccnc2ccc(OC)cc12", "inhibition": "99% (active)"}
{"smiles": "CCC(O)c1ccc(Br)cc1NC(=O)c1cccc(Cl)c1", "note": "(stereo not drawn)", "inhibition": "-3% (inactive)"}
{"smiles": "FC(F)(F)c1ccc2nc(-c3cccc(-c4ccc(CNCCc5ccncc5)cc4)c3)[nH]c2c1", "inhibition": "23% (inactive)"}
{"smiles": "CC(C)C[C@@H](/C=N/N1CC(=O)NC1=O)NC(=O)[C@H](CC(C)C)NC(=O)c1ccc(OCCN2CCOCC2)cc1", "inhibition": "11% (inactive)"}
{"smiles": "Cc1cccc2[nH]c(-c3cccc(-c4ccc(CNCc5cnn(-c6ccccc6)n5)cc4)c3)nc12", "inhibition": "20% (inactive)"}
{"smiles": "CCNC(=O)N[C@@H]1CN[C@@H](C#Cc2cc3c(Nc4ccc(OCc5cccc(F)c5)c(Cl)c4)ncnc3s2)C1", "inhibition": "-2% (inactive)"}
{"smiles": "CN1CCN(CCCN(Cc2ccc(-c3ccc(CNC4CCCC4)cc3)cc2)C(=O)CCC2CCCC2)CC1", "inhibition": "92% (active)"}
{"smiles": "CCOC(=O)c1c[nH]c2c(sc3cc(OC)ccc32)c1=O", "inhibition": "-6% (inactive)"}
{"smiles": "CS(=O)(=O)c1ccc(-c2cncc(Cl)n2)cc1", "inhibition": "8% (inactive)"}
{"smiles": "Cc1cccc2[nH]c(-c3cccc(-c4ccc(NC(=O)C(C)(C)c5ccccn5)cc4)c3)nc12", "inhibition": "-3% (inactive)"}
{"smiles": "CN1CCc2ccc(NC(=O)Nc3ccc(Cl)c(Cl)c3)cc2C1", "inhibition": "-10% (inactive)"}
{"smiles": "CCCCCCCCn1c2c(c(=N)c3c1CCC3)CCC2", "inhibition": "47% (inactive)"}
{"smiles": "Cc1cc(N2CCCN(C)CC2)nc(Nc2ccc(Cl)cc2)n1", "inhibition": "8% (inactive)"}
{"smiles": "N#CCSc1nnc(-c2ccccc2)c2ccccc12", "inhibition": "5% (inactive)"}
{"smiles": "CC(=O)N1CCC(C(=O)Nc2ccc(-c3cccc(-c4nc5ccc(C(F)(F)F)cc5[nH]4)c3)cc2)CC1", "inhibition": "82% (active)"}
{"smiles": "Cc1cc(N[C@@H](CC(C)C)C(=O)NCCOc2ccccc2)nc(NCCOc2ccccc2)n1", "inhibition": "-4% (inactive)"}
{"smiles": "O=C(Nc1cccc(CN2CCCN(Cc3ncc[nH]3)CC2)c1)c1ccc(Cl)c(Cl)c1", "inhibition": "8% (inactive)"}
{"smiles": "O=C(NC1CCCCC1)c1csc(C2CCCN(C(=O)c3ccc(O)c(-c4cccc(C(F)(F)F)c4)c3)C2)n1", "note": "(stereo not drawn)", "inhibition": "8% (inactive)"}
{"smiles": "CC(=O)c1ccc(O)c(CC(O)CO)c1", "note": "(stereo not drawn)", "inhibition": "3% (inactive)"}
{"smiles": "O=C(/C=C/c1cc(C(F)(F)F)ccc1F)NCCCCCN1CCC(c2c[nH]c3ccccc23)CC1", "inhibition": "39% (inactive)"}
{"smiles": "Cc1nc2c(-n3cc(Cn4ccnc4)c4ccccc43)ncnc2n1-c1ccc(Cl)cc1Cl", "inhibition": "16% (inactive)"}
{"smiles": "Cc1cc(NC(=O)c2ccco2)ccc1OC1CCN(Cc2ccc(F)cc2)CC1", "inhibition": "4% (inactive)"}
{"smiles": "Cc1cc(CN2CCCC(OC(c3ccc(F)cc3)c3ccc(F)cc3)C2)ccc1O", "note": "(stereo not drawn)", "inhibition": "28% (inactive)"}
{"smiles": "NC(N)=NN=CC(=O)Nc1cc([N+](=O)[O-])cc([N+](=O)[O-])c1", "inhibition": "-5% (inactive)"}
{"smiles": "COc1cc(Nc2nccc(N3CCC(NS(=O)(=O)c4ccc(NC(C)=O)cc4)CC3)n2)cc(OC)c1OC", "inhibition": "-5% (inactive)"}
{"smiles": "O=C(c1cccs1)N1N=C(c2cccs2)CC1c1cccc([N+](=O)[O-])c1", "note": "(stereo not drawn)", "inhibition": "5% (inactive)"}
{"smiles": "Oc1ccc(Cl)c2c1C(c1ccccc1)=NCC2", "inhibition": "-9% (inactive)"}
{"smiles": "Cc1nc(C)c(CC(=O)Nc2cccc(-c3cccc(-c4nc5ccc(C(F)(F)F)cc5[nH]4)c3)c2)s1", "inhibition": "49% (inactive)"}
{"smiles": "CN(C)CCOc1cc(NC(=O)Nc2cccc3c(-c4ccncc4)cccc23)ccc1I", "inhibition": "20% (inactive)"}
{"smiles": "Cc1ccc(CN=C(N)NC(=O)c2nc(Cl)c(NCc3ccc(Cl)cc3)nc2N)c(C)c1", "inhibition": "28% (inactive)"}
{"smiles": "O=C(Nc1ccc(OC2CCN(Cc3ccccc3)CC2)c(Cl)c1)c1cccs1", "inhibition": "2% (inactive)"}
{"smiles": "COc1ccc(-c2cncc(-c3ccc(OC)c(OC)c3)n2)cc1OC", "inhibition": "6% (inactive)"}
